This is a sample that favours compounds with a hit; in the whole collection about 21% have one here.
Shiga toxin inh: Shiga toxin inhibition; AID 2315; Vero cells, Shiga toxin protein synthesis inhibition reporter; inhibition, % at 38.7 µM; 290,000 tested, 9.2% active; in the data active means inhibition mostly above about 28%, no sharp cut-off; inactive means mostly below about 43%; further: 0% is about no effect
Pf growth 96h: P. falciparum growth inhibition at 96 hour, primary screen for plastid delayed-death inhibitors | P. falciparum luciferase reporter growth, 96 h | Potency, µM (highest dose often 28.7 µM), inactives show at the highest dose activity change, negative = inhibition, actives largely listed as inhibitors | 320,000 tested, 6.9% active | AID 504834; further: potency means the concentration at half of the fitted maximal effect; on the % scale 0 is the no-effect control and ±100 the full control effect
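Parasite growth measured via integrated firefly luciferase reporter in P. falciparum. Infected erythrocytes at 2% hematocrit, 0.05% parasitemia final were treated 96 hours at 37 C under 5% CO2, and luminescence was read.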
Giardia FBPA inh: inhibitors of Giardia lamblia fructose-1,6-bisphosphate aldolase; Potency, µM (highest dose often 59.6 µM), for the others: at the highest dose activity, negative = inhibition, usual class: inhibitors; 290,000 tested, 0.71% active; purified Giardia FBPA; further: potency means the concentration at half of the fitted maximal effect; on the % scale 0 is the no-effect control and ±100 the full control effect; nearly all actives have a fitted effect of over 55% in size
Target sequence (A8B2U2 whole entry, looked up): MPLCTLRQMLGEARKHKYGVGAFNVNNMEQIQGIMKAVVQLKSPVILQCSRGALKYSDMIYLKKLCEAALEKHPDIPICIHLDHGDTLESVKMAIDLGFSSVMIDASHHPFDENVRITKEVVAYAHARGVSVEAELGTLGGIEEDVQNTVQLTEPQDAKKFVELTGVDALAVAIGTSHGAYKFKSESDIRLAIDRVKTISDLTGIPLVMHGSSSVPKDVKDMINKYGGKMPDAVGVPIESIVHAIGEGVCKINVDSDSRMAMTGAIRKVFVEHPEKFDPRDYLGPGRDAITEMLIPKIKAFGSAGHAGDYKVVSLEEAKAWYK
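40 nM FBPA preincubated 10 min at RT with compound (up to 57.5 uM final), then substrate plus GAPDH/TPI/NAD/arsenate coupling and diaphorase/resazurin added. Fluorescence read after 20 min at RT, 525/598 nm.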
CHX counter: counter-screen hit for Shiga toxin inhibitors, cycloheximide; 300,000 tested, 12% active; AID 2314; max response, %; cell reporter, cycloheximide protein synthesis inhibition counterscreen; in the data active means max response mostly above about 13%, no sharp cut-off; inactive means mostly below about 14%; further: read at 38.3 µM for the half of the compounds with a filed dose; 0% is about no effect
NS1 function inh: influenza NS1 inhibition; AID 2326; Potency, µM (highest dose often 46.1 µM), without a hit: top-dose activity, positive = more growth; 270,000 tested, 0.4% active; calls by dose curve; further: potency means the concentration at half of the fitted maximal effect; actives are rising curves; nearly all actives have a fitted effect of over 50% in size
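A cell-based growth assay was used: compounds that relieve NS1-induced slow growth of budding yeast raise OD600. Assay medium was yeast nitrogen base with ammonium sulphate and -URA supplement, pH 6.0, with 2% galactose.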
Pf growth 48h: inhibits P. falciparum growth in the first generation, 48 h; P. falciparum luciferase growth in erythrocytes, 48 h; Potency, µM (titrated, usually from 28.7 µM), inactives show at the highest dose activity change, negative = inhibition, most hits filed as inhibitors; 310,000 tested, 5.9% active; further: potency means the concentration at half of the fitted maximal effect; on the % scale 0 is the no-effect control and ±100 the full control effect
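Growth was read as firefly luciferase luminescence after a 48 h, 37 C, 5% CO2 exposure of compounds to reporter-bearing P. falciparum cultures (0.1% parasitemia, 2% hematocrit final) in Albumax-supplemented RPMI 1640.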
* hit, by the source's call; ? = inconclusive; . = no result shown; [ ] = another dose, or the depositor's remark. Unless noted, the call rests on the fitted dose curve; in most records, active means well fitted curve in the direction sought with a large enough effect; inconclusive means small, poorly fitted or top-dose-only effect, or another doubt; inactive means no such curve, though single readings can be large; an effect the other way counts as inactive or inconclusive.

SMILES	Shiga toxin inh	Pf growth 96h	Giardia FBPA inh	CHX counter	NS1 function inh	Pf growth 48h
COc1cccc(-c2nc(NC(C)(C)C)c3ccccc3n2)c1O	9.5	?	-11.3%	-1.9	6.1%	10.4µM*
NNC(=O)c1ccc(COc2ccc3c(c2)CCC3)o1	39.1	?	0.0%	16.4	17.5%	-3.2%
c1cncc(-c2nc(NCCCN3CCOCC3)c3c4c(sc3n2)CCC4)c1	-4.3	?	-5.1%	7.0	.	11.7µM*
O=C(Oc1ccc(-c2nnco2)cc1)c1ccco1	.	37.7%	.	.	.	7.2%
CCn1c(C)nc2cc(C(=O)N/N=C/c3ccccc3)ccc21	94.2*	158.9%	-0.3%	34.1*	1.6%	203.8%
O=c1n(S(=O)(=O)c2cccc3cccnc23)c2ccccc2n1S(=O)(=O)c1cccc2cccnc12	-23.2	6.57µM*	1.3%	-3.5	13.5%	.
O=C(O)C1C2CCCCC2=C2CCCCC2C1C(=O)c1ccccc1 (configuration not stated)	-16.8	32.2%	-10.9%	-3.5	-3.0%	0.5%
N#Cc1c(N2CCCCC2)nc(N)c2c(N)nc3c(c12)CC(c1ccccc1)O3 (configuration not stated)	14.9	4.15µM*	-22.0%	-1.2	?	5.86µM*
C=CCn1c(SCC(=O)NC2CCS(=O)(=O)C2)nnc1-c1ccc(Cl)cc1 (configuration not stated)	.	20.2%	.	.	.	11.5%
Cc1ccc(-c2noc(CCC(=O)NCC3CCCO3)n2)cc1 (configuration not stated)	1.9	33.8%	4.3%	-2.7	-11.7%	.
CC(=O)Nc1cccc(C(=O)N2CCC(n3nccc3NC(=O)CC(C)C)CC2)c1	-6.3	32.4%	.	1.8	7.7%	6.3%
CC1CCCCN1C(=O)c1cc(-c2ccc(Cl)c(Cl)c2)on1 (configuration not stated)	76.2	-3.0%	4.2%	28.6*	-60.4%	192.4%
O=C(c1cc(Cl)ccc1F)N1CCCC(Nc2ccc3c(c2)OCCO3)C1 (configuration not stated)	-4.3	?	.	-1.1	-7.7%	2.3%
C=C(C)COc1ccc(-c2[nH]ncc2Oc2ccccc2OC)c(O)c1	12.4	11.2%	11.7%	12.7	-115.1%	13.1µM*
COc1ccc(CCCn2ncc3c2nc(N)n2nc(-c4ccco4)nc32)cc1	4.1	.	-4.3%	6.8	.	.
CCc1ccc(C(=O)c2c(N)c(-c3nc(-c4ccc5c(c4)OCO5)cs3)c3ccccn23)cc1	38.7	.	.	18.4	.	.
CC(C)(C)C(=O)CC(=O)Nc1ccc(Cl)c(N)c1	167.3*	?	-0.7%	46.8*	-15.7%	79.0%
O=C(Nc1nc2c(Cl)ccc(Cl)c2s1)c1ccco1	-12.2	27.1%	8.2%	-3.8	-9.3%	.
C[C@@H](N1CCOCC1)[C@@](O)(c1ccccc1)c1ccccn1	.	.	.	.	2.8%	.
Cc1ccc(SC[C@H](c2ccccc2)N2CCN(C)CCC2=O)cc1	97.3*	43.9%	3.1%	43.9*	-4.8%	36.4%
CC(=O)c1ccc(N2CCN(CC(=O)NC(=O)NCc3ccccc3)CC2)cc1	.	17.0%	.	.	.	8.8%
Cc1ccc(/C=C/C(=O)N2CCN(S(=O)(=O)c3cccs3)CC2)o1	-4.3	?	-3.7%	23.1*	?	64.6%
COc1ccccc1Oc1ccc(S(=O)(=O)NCc2ccccn2)cc1	22.6	10.4µM*	0.6%	2.6	-12.4%	2.4%
CCN(CC(O)CON=C1c2ccccc2-c2ccccc21)S(=O)(=O)c1ccc(C)cc1 (configuration not stated)	-7.8	2.33µM*	1.1%	-0.5	-32.0%	?
Cc1cc(C(=O)COC(=O)c2ccc(O)cc2O)c(C)n1C(C)C	.	-74.5%	.	.	.	-16.8%
SMILES	Shiga toxin inh	Pf growth 96h	Giardia FBPA inh	CHX counter	NS1 function inh	Pf growth 48h
CC(C)C[C@@H](CC(=O)N[C@@H](CCC(=O)O)CC(=O)O)NC(=O)[C@@H]1CCCC[C@H]1NC(=O)C[C@H](CCCN)NC(=O)C[C@H](CO)NC(=O)[C@@H]1CCCC[C@H]1N	.	.	-15.2%	.	.	.
CC(C)(C)NC(=O)C(=O)NN=C1CCCCCCCCCCC1	-9.9	?	-14.0%	-7.9	.	19.6%
COc1ccc2[nH]cc(CCNc3nc(-c4cccc(C#N)c4)nc4ccccc34)c2c1	.	.	-13.8%	.	.	.
COc1cccc(NC(=O)CN(C)C(=O)c2cn(-c3ccccc3)nc2-c2cccnc2)c1	.	?	.	.	.	11.7µM*
O=C(C1CCC1)N1CCc2cc(S(=O)(=O)NC3CCCc4ccccc43)ccc21 (configuration not stated)	6.7	19.3%	1.7%	11.0	6.3%	.
O=C(C1CCN(S(=O)(=O)c2cccs2)CC1)N1CCCC(C(F)(F)F)C1 (configuration not stated)	32.7	275.6%	.	17.4*	8.2%	-13.2%
Cc1onc(-c2ccccc2)c1CNC(=O)C1COc2ccccc2O1 (configuration not stated)	-14.0	?	3.2%	-0.3	-4.1%	13.1µM*
COc1cc2c(cc1OC)CN(C(=O)c1ccc3[nH]c(C)c(C)c3c1)CC2	-9.7	-41.8%	2.1%	-1.0	27.9%	26.2%
CC1=CC(=O)C(C(C)C)=C/C1=C(\c1cc(C(C)C)c(OP(=O)(O)O)cc1C)c1ccccc1C(=O)O	3.1	?	7.2%	0.9	0.6%	-35.0%
O=C(CSc1ccccc1)N1CCN(c2ccccn2)CC1	30.4	31.9%	3.8%	14.8*	.	8.7%
C#CCOCCOCCOCCNc1nc(N2CCN(C(=O)CCCCCCCCCCNC(=O)[C@H](CCCCN)n3cc(CCO)nn3)CC2)nc(N2CCN(C(=O)CCCCCCCCCCNC(=O)[C@H](CCCCN)n3cc(C[C@@H](C)CC)nn3)CC2)n1	.	?	.	.	.	7.38µM*
O=C1NC(=O)C(=Cc2ccc(Oc3ccc([N+](=O)[O-])cc3)cc2)C(=O)N1	23.7	59.8%	?	1.3	-7.0%	0.2%
CCOC(=O)c1cc2c(=O)[nH]ccc2nc1C(F)(F)F	-5.2	6.57µM*	0.3%	-0.8	0.9%	?
Cn1cccc1C(=O)N/N=C/c1c(Cl)cccc1Cl	60.6*	264.6%	-0.3%	63.2*	-7.4%	.
CCN1CCN(CCOc2ccccc2OCc2ccccc2)CC1	15.7	-4.5%	?	-0.3	-1.5%	-0.6%
COc1cc(NC(=O)C2CCC(CNc3c(N4CCCCC4)c(=O)c3=O)CC2)cc(OC)c1 (configuration not stated)	-1.6	5.1%	-0.5%	1.0	-37.0%	11.7µM*
O/N=C/c1cccc[n+]1CCCCCC[n+]1ccccc1/C=N/O	-10.1	?	-6.7%	-2.2	9.8%	?
COc1ccc(-c2cnnc(N/N=C/c3ccc(-c4ccc([N+](=O)[O-])cc4)o3)n2)cc1	20.6	8.2%	-1.6%	0.9	.	2.94µM*
COc1ccc(C(=O)Nc2ccc(N3CCN(C)CC3)cc2)cc1[N+](=O)[O-]	10.5	-25.9%	1.0%	0.5	.	2.3%
O=C(/C=C/c1ccc(F)cc1)N1CCN(S(=O)(=O)/C=C/c2ccccc2)CC1	6.8	-21.2%	2.6%	0.5	.	-17.5%
COc1ccc(Cl)cc1NC(=O)CN(C)C(=O)c1cc2c(s1)CCCC2	.	5.22µM*	.	.	.	9.28µM*
